The nature of experiment [1]: inhibitors of TNFa-induced NFkB p65 translocation, primary screen, imaging, HUVEC, MLSMR starter and 10KST1 sets (AID 438;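 active = inhibition above 20% together with a positive visual image hit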;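 note: compound added about 3h40 before a 20 min TNFalpha stimulation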;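 for inhibition: signal is the nuclear over cytoplasmic p65 intensity ratio per well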). The following applies: HUVEC TNFa-induced p65 nuclear translocation; cell count: measured here: nuclei count (cytotoxicity indicator), at 2.08 µM; inhibition: at 2 µM, stronger effect = higher value, 0% TNFa-plus-vehicle, 100% no-TNFa wells.
Experiment [2] in a line: inhibitors of mutant huntingtin aggregation, primary screen, imaging, exon1htt(103Q)mCFP cells, high-content imaging (AID 483;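 active = visual image review flags a hit and inhibition of aggregation exceeds 20%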;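 note: compound exposure lasted 3 days before fixation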;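 for nuclei count: percent of the per-plate median nuclei count of sample wells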). The following applies: exon1htt(103Q)mCFP cell line, aggregate imaging, at 2 µM; inhibition of aggregation: stronger effect = higher value; nuclei count: measured here: cell count, toxicity.
Experiment [3] in a line: inhibitors of E-selectin induction by TNFa, primary screen, imaging, HUVEC, immunofluorescence, MLSMR starter and 10KST1 sets (AID 487;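 active = visually confirmed hit in the image check and inhibition above 20%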;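 for inhibition: signal is fraction of cell area covered by stained E-selectin grains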;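 for nuclei count: 100% = median nuclei count of all wells on the same plate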). The following applies: HUVEC TNFalpha-induced E-selectin immunofluorescence imaging, at 2 µM; inhibition: stronger effect = higher value; nuclei count: measured here: cell number, toxicity.
Experiment [4] has as its target Voltage-gated potassium channel subunit beta-2 (Rattus norvegicus) (UniProt P62483). The experiment can be described thus: KvBeta enzyme negative modulators, primary screen, biochemical, NADPH fluorescence (AID 622;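 active = fluorescence slope higher than the sample average by over 3 SD, cut at about -0.22 in these data, passing the limit was not always enough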;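 note: slope of raw intensity against log time taken from 70 to 1610 s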). To be noted: recombinant KvBeta, 4-cyanobenzaldehyde reduction, at 10 µM, stronger effect = higher value.
For experiment [5] the target is unchanged. The experiment can be described thus: KvBeta positive modulators, primary screen, biochemical, NADPH fluorescence (AID 623;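 active = NADPH fluorescence slope more negative than the mean of all samples by about 3 SD, 99.7% confidence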;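 note: fluorescence intensity change per second fitted from 20 to 320 s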). The following applies: Recombinant KvBeta, NADPH fluorescence decrease slope, 10 min; at 10 µM; stronger effect = lower value.
For experiment [6], the target named is Alpha-2C adrenergic receptor (Homo sapiens) (UniProt P18825). The experiment can be described thus: modulators of alpha2C/GIRK thallium flux, primary screen, cell-based, HEK293 alpha2C/GIRK1/2 (AID 624;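 active = fluorescence slope after compound addition differing from the mean of all screened samples at 99.7% confidence, in either direction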;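 note: slope of fluorescence ratio to pre-addition baseline per second over 15 to 24 s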). To be noted: thallium flux BTC fluorescence, at 10 µM, actives lie on both sides.
Sequence of Alpha-2C adrenergic receptor (Homo sapiens) (P18825 whole entry, looked up): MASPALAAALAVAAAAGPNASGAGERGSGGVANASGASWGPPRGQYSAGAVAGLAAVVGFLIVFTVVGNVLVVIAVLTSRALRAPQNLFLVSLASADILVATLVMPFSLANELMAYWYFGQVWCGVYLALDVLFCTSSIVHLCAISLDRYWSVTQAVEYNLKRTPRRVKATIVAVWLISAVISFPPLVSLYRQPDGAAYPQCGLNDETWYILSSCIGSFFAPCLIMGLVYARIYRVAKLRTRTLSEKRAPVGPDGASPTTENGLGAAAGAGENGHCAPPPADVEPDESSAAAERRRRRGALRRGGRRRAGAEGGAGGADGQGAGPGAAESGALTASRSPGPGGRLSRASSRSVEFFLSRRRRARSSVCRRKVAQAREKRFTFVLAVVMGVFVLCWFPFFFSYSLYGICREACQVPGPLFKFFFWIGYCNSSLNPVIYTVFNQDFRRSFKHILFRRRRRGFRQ
Experiment [7] is described as follows: inhibitors of Sendai virus-induced IRF3 signaling, primary screen, TLR/RLR signaling modifier project, cell-based, Sendai virus stimulus, luciferase, 10K MLSCN set (AID 602276;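 active = inhibition at or above 50% at 10 µM; inactive = inhibition below 50%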;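 note: firefly luciferase from ISG56 promoter only with Renilla not read in this screen; 0% = Sendai virus plus DMSO and 100% = medium plus DMSO without virus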). The following applies: HEK293 RL24 IRF3 luciferase reporter, at 10 µM, stronger effect = higher value.
Experiment [8] can be described thus: inhibitors of poly I:C-induced TLR3 signaling, primary screen, cell-based, poly I:C stimulus, luciferase, 10K MLSCN set (AID 602277). The following applies: HEK293-TLR3 RL24 IRF3 luciferase reporter, at 10 µM, stronger effect = higher value. Background: In a reporter assay the amount or activity of a reporter protein is the signal.

The source made the active and inactive calls.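 Rule for the calls, unless noted: active = inhibition of the reporter signal at or above 50%; inactive = inhibition below 50%.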

Sequence of Voltage-gated potassium channel subunit beta-2 (Rattus norvegicus) (P62483 whole entry, looked up): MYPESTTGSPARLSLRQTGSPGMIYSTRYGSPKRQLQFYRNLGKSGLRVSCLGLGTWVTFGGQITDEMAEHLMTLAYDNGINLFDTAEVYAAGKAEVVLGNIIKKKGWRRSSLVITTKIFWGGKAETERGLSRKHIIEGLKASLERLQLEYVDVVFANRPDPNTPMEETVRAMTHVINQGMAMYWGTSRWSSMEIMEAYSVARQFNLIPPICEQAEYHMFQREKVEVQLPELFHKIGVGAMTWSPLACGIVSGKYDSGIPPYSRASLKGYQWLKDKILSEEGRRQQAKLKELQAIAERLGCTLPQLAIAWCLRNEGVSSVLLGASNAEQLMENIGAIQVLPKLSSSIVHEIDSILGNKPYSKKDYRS

Usually inhibition stands for the change of the read-out against control, counted positive when it falls. As for `NCCCCCc1nnc(SC/C=C/c2ccccc2)o1`, the cell count in experiment [1] worked out at 396. Also, the inhibition in experiment [1] was -9.8% (inactive); in experiment [3] it was 20.9% (inactive); in experiment [7] it was 14.3% (inactive); in experiment [8], 12.7% (inactive). Moreover, the inhibition of aggregation in experiment [2] was 3% (inactive). For the same compound, the nuclei count is 69.1% in experiment [2] and 94% in experiment [3]. The fluorescence slope in experiment [4] was -0.488 (inactive). Besides, the NADPH fluorescence slope in experiment [5] was -4.2e-05 (inactive). The slope in experiment [6] was 0.00602 (inactive).
On to `COc1ccc(-n2c(=O)c3c4c(sc3n3c(C)nnc23)CCCC4)cc1`, for which the cell count in experiment [1] worked out at 415. Also, the inhibition was 3.3% (inactive) in experiment [1], -7.4% (inactive) in experiment [3], 4.81% (inactive) in experiment [7] and 19.4% (inactive) in experiment [8]. Further, the inhibition of aggregation in experiment [2] is 4.3% (inactive). Besides, the nuclei count is 100% in experiment [2] and 116% in experiment [3]. The fluorescence slope in experiment [4] was -0.35 (inactive). In experiment [5], the NADPH fluorescence slope was -2.4e-05 (inactive). The slope in experiment [6] was 0.00664 (inactive).
Take `C=CCn1c(=O)c2ccccc2n2c(SCC(=O)Nc3cc(C)on3)nnc12`: the cell count in experiment [1] turned out to be 469. Further, the inhibition is -22.4% (inactive) in experiment [1], -50.6% (inactive) in experiment [3], 3.33% (inactive) in experiment [7] and 5.94% (inactive) in experiment [8]. Further, the inhibition of aggregation in experiment [2] was -23.3% (inactive). The nuclei count in experiment [2] stood at 113%; in experiment [3], 153%. In experiment [4], the fluorescence slope was -0.605 (inactive). In experiment [5], the NADPH fluorescence slope is -4.3e-05 (inactive). For the same compound, the slope in experiment [6] was 0.00622 (inactive).
As for `Cc1noc(C)c1CSc1ccccc1C(=O)N1CCN(c2ccccc2)CC1`, the cell count in experiment [1] was 427. The inhibition in experiment [1] was -1.2% (inactive); in experiment [3], 14.6% (inactive); in experiment [7], 1.46% (inactive); in experiment [8], 7.95% (inactive). Besides, the inhibition of aggregation in experiment [2] was -3.3% (inactive). Also, the results for the nuclei count in experiment [2] and in experiment [3] were 95.9% and 105%, respectively. For the same compound, the fluorescence slope in experiment [4] is -0.482 (inactive). Besides, the NADPH fluorescence slope in experiment [5] is 1.7e-05 (inactive). In addition, in experiment [6], the slope was 0.00481 (inactive).
As to `CS(=O)(=O)N(CC(=O)NCCSCc1cccc(Cl)c1)c1ccc2c(c1)OCO2`, the cell count in experiment [1] was 233. Also, the inhibition in experiment [1] was -4.5% (inactive); in experiment [3], 32.5% (inactive); in experiment [7], -12% (inactive); in experiment [8], 1.85% (inactive). Besides, the inhibition of aggregation in experiment [2] is 35.8% (active). In addition, the nuclei count in experiment [2] amounted to 96.5%; in experiment [3] it was 71.4%. Also, the fluorescence slope in experiment [4] is -0.528 (inactive). Besides, in experiment [5], the NADPH fluorescence slope is -5.8e-05 (inactive). Further, the slope in experiment [6] was 0.00685 (inactive).
Consider `COc1ccc(-n2c(Cc3cccn3C)nnc2SCC(=O)Nc2cccc(OC)c2)cc1`, for which, in experiment [1], the cell count amounted to 545. The inhibition is 0.5% (inactive) in experiment [1], -28.8% (inactive) in experiment [3], -1.72% (inactive) in experiment [7] and 5.53% (inactive) in experiment [8]. Besides, the inhibition of aggregation in experiment [2] was 5.4% (inactive). In addition, the nuclei count in experiment [2] came to 93.7%; in experiment [3], 90.2%. Also, the fluorescence slope in experiment [4] is -0.632 (inactive). Also, the NADPH fluorescence slope in experiment [5] was 2.3e-05 (inactive). In experiment [6], the slope is 0.00546 (inactive).
In the case of `COC(=O)c1cn(C(=O)c2ccc(Br)o2)c2ccccc12`, the cell count in experiment [1] came out at 309. The inhibition in experiment [1] was -12.5% (inactive); in experiment [3], -179% (inactive); in experiment [7] it was 0.625% (inactive); in experiment [8], 18% (inactive). For the same compound, the inhibition of aggregation in experiment [2] was 17.4% (inactive). Besides, the nuclei count was 97.7% in experiment [2] and 101% in experiment [3]. Also, in experiment [4], the fluorescence slope was -0.33 (inactive). Besides, the NADPH fluorescence slope in experiment [5] is -2.6e-05 (inactive). In experiment [6], the slope is 0.00583 (inactive).
On to `N#C/C(=C(/O)CN1CCOCC1)c1nc2ccccc2s1`, for which the cell count in experiment [1] is 794. Further, the inhibition is 2.1% (inactive) in experiment [1], -126% (inactive) in experiment [3], -15.8% (inactive) in experiment [7] and -1.7% (inactive) in experiment [8]. Further, the inhibition of aggregation in experiment [2] is -5.9% (inactive). Further, the nuclei count in experiment [2] turned out to be 104%; in experiment [3], 129%. Also, the fluorescence slope in experiment [4] was -0.452 (inactive). For the same compound, the NADPH fluorescence slope in experiment [5] is 4.4e-05 (inactive). Further, the slope in experiment [6] was 0.00349 (inactive).
